DT40 TDP1 CPT: qHTS for Inhibitors of human tyrosyl-DNA phosphodiesterase 1 (TDP1): qHTS in cells in presence of CPT. chicken DT40 Tdp1-/-;hTDP1 cells + 20 nM CPT, ATP luminescence, 48 h. Potency, µM (titrated, usually from 46.2 µM), actives largely listed as inhibitors. hit rate 12% among 420,000; further: nearly all actives have a fitted effect of over 55% in size
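Chicken DT40 Tdp1-/- cells complemented with human TDP1, 400 cells/well, exposed to compounds plus 20 nM camptothecin for at least 48 h at 37 C; viability read as ATP content by CellTiter-Glo luminescence.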
KB-V1 cytotox: qHTS assay for MDR1-selective chemotherapeutics: Primary screen using the drug-selected MDR subline cells KB-V1; AID 1347076, 2019; Potency, µM (highest dose often 46.1 µM), actives largely listed as cytotoxic; hit rate 3.4% among 400,000; KB-V1 MDR cells viability, CellTiter-Glo, 72 h; further: nearly all actives have a fitted effect of over 60% in size
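Luminescent ATP read-out (CellTiter-Glo, 10 min) measures survival of drug-selected KB-V1 MDR cells after 72 h, 37 degrees C compound exposure. Medium: phenol-red-free DMEM, 10% FBS. Values from fitted concentration-response curves.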
KB-3-1 cytotox: qHTS assay for MDR1-selective chemotherapeutics: Primary screen using the parental adenocarcinoma cell KB-3-1; KB-3-1 viability, CellTiter-Glo ATP luminescence, 72 h; Potency, µM (titrated, usually from 46.1 µM), most hits filed as cytotoxic; hit rate 1.4% among 400,000; further: nearly all actives have a fitted effect of over 60% in size
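KB-3-1 parental drug-naive adenocarcinoma cells in DMEM/10% FBS, incubated 72 h at 37 C with pin-transferred compounds across a concentration series. Viability by CellTiter-Glo luminescence; concentration-response curves fitted after normalization.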
HT1080 IDH1KD tx: qHTS for induction of synthetic lethality in tumor cells producing 2HG: qHTS for the HT-1080-IDH1KD cell line. HT-1080 IDH1 knockdown viability, ATP luminescence, 48 h. Potency, µM (doses to about 46.1 µM), most hits filed as cytotoxic. hit rate 2% among 360,000
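After a 2 h attachment period, IDH1KD HT-1080 cells took pin-transferred compound for 48 h at 37 °C; ATP-based luminescence after 10 min room-temperature reagent incubation reported viability.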
HT1080NT lethal: qHTS for induction of synthetic lethality in tumor cells producing 2HG: qHTS for the HT-1080-NT fibrosarcoma cell line | HT-1080-NT fibrosarcoma viability, CellTiter-Glo ATP luminescence, 48 h | Potency, µM (doses to about 46.1 µM), most hits filed as cytotoxic | hit rate 1.6% among 360,000 | AID 686970, 2013;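 further: NT is the 2HG producing partner of a matched IDH1 knockdown line; nearly all actives have a fitted effect of over 55% in size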
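Read-out is CellTiter-Glo luminescence after 10 minutes at room temperature, following 48 hours' compound treatment of HT-1080-NT cells (750 cells/well, RPMI, 5% FBS, 37 degrees C).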
DT40 TDP1 no CPT: qHTS for Inhibitors of human tyrosyl-DNA phosphodiesterase 1 (TDP1): qHTS in cells in absence of CPT | Potency, µM (top dose mostly 46.2 µM), most hits filed as inhibitors | DT40 Tdp1-/- hTDP1 cells, no CPT, ATP luminescence, 48 h | hit rate 15% among 420,000; further: nearly all actives have a fitted effect of over 55% in size
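Camptothecin absent (DMSO only). Human TDP1-complemented DT40 knockout cells, 400 cells/well, 37 °C for minimum 48 hr; ATP measured via CellTiter-Glo, 30 min dark incubation, luminescence.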
Large screens that a line does not name were inactive. Hits are enriched below; roughly 19% of the tested compounds scored in any of these assays. The call rests on the fitted dose curve; in most records, active means well fitted curve in the direction sought with a large enough effect; inconclusive means small, poorly fitted or top-dose-only effect, or another doubt; inactive means no such curve, though single readings can be large; an effect the other way counts as inactive or inconclusive.

COc1ccc(C2(C(=O)NCC3Cc4cccc(-c5nc(C)cnc5C)c4O3)CCCC2)cc1 (centres undefined)	DT40 TDP1 CPT inconclusive (no result: KB-V1 cytotox, KB-3-1 cytotox, HT1080 IDH1KD tx, HT1080NT lethal)
CC(=O)N1CCc2cc(NC(=O)C3(C)CCN3Cc3ccccc3OC(F)F)ccc21 (centres undefined)	DT40 TDP1 CPT 26µM, KB-V1 cytotox inconclusive, KB-3-1 cytotox inconclusive, HT1080 IDH1KD tx inconclusive, HT1080NT lethal inconclusive, DT40 TDP1 no CPT 18µM
O=C(CSc1nnc(-c2ccccc2)o1)c1cccc([N+](=O)[O-])c1	DT40 TDP1 no CPT inconclusive (no result: HT1080 IDH1KD tx, HT1080NT lethal)
CCCN(CCC)S(=O)(=O)c1ccc(C(=O)Nc2nnc(COC)o2)cc1	DT40 TDP1 CPT inconclusive, HT1080 IDH1KD tx inconclusive, DT40 TDP1 no CPT inconclusive
Cc1ccc(CN2C(=O)C(=O)c3cc(Br)cc(C)c32)cc1	DT40 TDP1 CPT 2.3µM, KB-V1 cytotox inconclusive, KB-3-1 cytotox inconclusive, DT40 TDP1 no CPT 1.5µM (no result: HT1080 IDH1KD tx, HT1080NT lethal)
CC(C)(C)NC(=O)C(c1ccc(C(F)(F)F)cc1)n1c(=O)c(-c2ccco2)nc2ccccc21 (centres undefined)	DT40 TDP1 CPT 16µM, KB-V1 cytotox inconclusive, HT1080 IDH1KD tx inconclusive, DT40 TDP1 no CPT 18µM
COC(=O)c1ccccc1NC(=O)c1ncoc1-c1ccco1	DT40 TDP1 CPT 13µM, DT40 TDP1 no CPT inconclusive (no result: HT1080 IDH1KD tx, HT1080NT lethal)
Cc1cc(C)cc(NC(=O)c2cnn(-c3ccccc3)c2C2CCNCC2)c1	DT40 TDP1 CPT inconclusive, DT40 TDP1 no CPT 16µM
CCc1ccccc1-n1nnnc1-c1cnccc1C(F)(F)F	DT40 TDP1 CPT inconclusive
Cc1nc(N2CCN(S(=O)(=O)c3cccc4nonc34)CC2)c2c3c(sc2n1)CCCC3	DT40 TDP1 CPT inconclusive, DT40 TDP1 no CPT 16µM
CCCN(CCC)C(=O)c1cc(-c2ccc3c(c2)OCO3)nc2ccccc12	DT40 TDP1 CPT 14.6µM, KB-V1 cytotox 18.4µM, DT40 TDP1 no CPT 14.6µM
COCCN1C(=O)CCC1(C)C(=O)Nc1ccc2ccccc2c1 (centres undefined)	none
Cc1ccc(NC(=O)CCNS(=O)(=O)c2cc(Br)cnc2N)cc1Cl	DT40 TDP1 CPT inconclusive, KB-V1 cytotox 13µM, KB-3-1 cytotox inconclusive, DT40 TDP1 no CPT inconclusive
CN1C[C@@H]2C(c3ccc(Cl)nc3)C3(c4ccccc4)CC2(C3)[C@H]1c1ccccc1 (some centres undefined)	DT40 TDP1 CPT 21µM, DT40 TDP1 no CPT 16µM
CCOc1ccc(-n2c(Cc3ccccc3)nnc2SCc2nc(-c3cccs3)no2)cc1	DT40 TDP1 CPT inconclusive, KB-V1 cytotox inconclusive, DT40 TDP1 no CPT inconclusive (no result: HT1080 IDH1KD tx, HT1080NT lethal)
CSc1ncc(C(=O)N2CCN(c3cccc(Cl)c3)CC2)c(C)n1	DT40 TDP1 CPT inconclusive, DT40 TDP1 no CPT 16.4µM (no result: HT1080 IDH1KD tx, HT1080NT lethal)
CC(=O)/C(CN1CCCCC1)=N\O	none
COc1cccc(C2c3cc4c(cc3OC(C)(N3CCCC3)C2C)OCO4)c1O (centres undefined)	DT40 TDP1 CPT 13µM, KB-V1 cytotox 16µM, KB-3-1 cytotox inconclusive, HT1080 IDH1KD tx inconclusive, HT1080NT lethal inconclusive, DT40 TDP1 no CPT 10µM
CCOC(=O)c1cc(-c2cccs2)nc2c1c(C)nn2-c1ccccn1	DT40 TDP1 CPT 15µM, HT1080 IDH1KD tx inconclusive, HT1080NT lethal inconclusive, DT40 TDP1 no CPT 15µM
Cc1cccc(OCCSc2nc3ccc(NC(=O)c4cccs4)cc3s2)c1	DT40 TDP1 CPT 16.4µM, DT40 TDP1 no CPT 11.6µM (no result: HT1080 IDH1KD tx, HT1080NT lethal)
CC1C(=O)N(Cc2cn(CCC3OCCO3)nn2)CCS(=O)(=O)N1Cc1ccc(-c2ccc(F)cc2)cc1 (centres undefined)	DT40 TDP1 CPT inconclusive, DT40 TDP1 no CPT inconclusive
COc1ccc2nc(N3C(=O)CC(C(C)c4ccccc4)C3=O)sc2c1 (centres undefined)	none

Assay outcomes (PubChem)
